Only a selection was taken, and hits are over-represented in it overall.
VCAM1 TNFa pot – TNF alpha stimulated VCAM1 expression potentiation; HUVEC TNFa-stimulated VCAM-1 immunofluorescence, high-content imaging; scaled per plate to unstimulated/TNFa-only wells; AID 808; actives 0.19% (n = 93,000); activation, % at 2 µM;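 active means activation above the screen mean plus 3 SD, with well images confirming the hit on visual review, cut at about 28% in these data, passing the limit was not always enough; inconclusive means activation above that limit but images do not confirm it; inactive means activation not above that limit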;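 further: signal is the number of cytoplasmic VCAM-1 stained grains per positive cell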
VCAM1 pot conf – enhancers of VCAM1 induction in HUVEC – imaging, triplicate retest, confirmation. shares compounds with VCAM1 TNFa pot. HUVEC TNFa-stimulated VCAM-1 immunofluorescence imaging. activation, % at 2 µM. 230 tested, under 10 active. AID 1034;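 active means activation above 30% in triplicate retests at 2 µM, then confirmed by visual review of the well images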;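 further: scaled per plate between unstimulated and TNFa-stimulated DMSO control wells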
* hit, by the source's call; ? = inconclusive.

SMILES	VCAM1 TNFa pot	others
Cc1ccc(N2CN=c3s/c(=C\c4cccnc4)c(=O)n3C2)cc1	98*	VCAM1 pot conf=1
NC(=O)c1c(NC(NC(=O)c2ccco2)(C(F)(F)F)C(F)(F)F)sc2c1CCCC2	-17
COCCNC(=O)CN(C(=O)CCC(=O)Nc1cc(C)on1)c1ccccc1C	4
COc1ccc(OC)c2c(C)cc(N3CCN(C(=O)c4ccc(F)cc4)CC3)nc12	18
Cc1nc2ccccc2n1CC(O)COC1CCCCC1 (stereo unspecified)	3
C=CCn1c(COc2ccc3c(c2)CCCC3)nnc1SCC(=O)Nc1cccc(SC)c1	3
O=C(NCCCNC(=O)c1ccco1)c1ccco1	-6
COC(=O)COc1ccc(S(=O)(=O)Nc2ccc(NC(C)=O)cc2)cc1C	26
COC1(OC)C(/C=C/c2ccc(C)cc2)C(C#N)(C#N)C1(OC)OC (stereo unspecified)	-5
COc1ccc(-n2cnnc2SCCC#N)cc1	?	VCAM1 pot conf=-8
CSc1nsc(SC)c1C(=O)NCCNS(=O)(=O)c1ccc(C)cc1	-14
COc1ccc(Br)cc1CN1CCCCCCC1	-32
Cc1ccc(OCCNS(=O)(=O)c2cccs2)cc1	-4
Cc1ccc(C(C)C)c(OC(=O)/C=C/c2ccccc2)c1	6
COC(=O)C(C)Sc1nnc(-c2ccncc2)o1 (stereo unspecified)	-19
COCCNC(=O)C(c1cccs1)N(C(=O)Cn1nnc2ccccc21)c1ccc(OC)cc1 (stereo unspecified)	-9
Cc1ccc(OCc2nnc(SCC(=O)N3CCOCC3)n2C)cc1	-15
COc1cccc(C2C(C(C)=O)=C(O)C(=O)N2CCc2c[nH]c3ccccc23)c1 (stereo unspecified)	-2
Cc1ccc(N2C(=O)c3ccc(C(=O)N4CCN(c5cccc(C)c5C)CC4)cc3C2=O)cc1	-17
COC(=O)c1ccc(C)c(NS(=O)(=O)c2ccc(OC)cc2)c1	32*	VCAM1 pot conf=-59
CCN(C(=O)CSc1nc2ccccc2n1CCc1ccccc1)C1CCS(=O)(=O)C1 (stereo unspecified)	0
O=C(Nc1ccccc1)N(CCN1CCOCC1)Cc1ccccc1F	10
CCOC(=O)c1cc(C#N)c(N2CCCC2)nc1-c1ccccc1	-7
Cc1cccn2cc(CNC(=O)C3CCCCC3)nc12	60*	VCAM1 pot conf=-14
COc1ccc(/C=N\NS(=O)(=O)c2ccc(Cl)cc2)cc1COc1ccccc1[N+](=O)[O-]	2
SMILES	VCAM1 TNFa pot	others
Cc1ccc(-c2nnn(CC(=O)N(Cc3ccco3)C(C(=O)NC3CCCC3)c3cccs3)n2)o1 (stereo unspecified)	-3
Cc1noc(C)c1S(=O)(=O)N1CCCC(C(=O)N2CCc3ccccc3C2)C1 (stereo unspecified)	-6
O=C(CN1C(=O)NC2(CCCCCCC2)C1=O)NCc1ccc2c(c1)OCO2	51*	VCAM1 pot conf=-11
COc1ccc(CCN2C(=O)C(O)=C(C(=O)c3ccco3)C2c2cccs2)cc1OC (stereo unspecified)	1
COc1ccc(CNC(=O)CSc2nc(-c3ccccc3)cc(-c3cccs3)c2C#N)cc1	0
O=C(COc1cccc(C(F)(F)F)c1)Nc1ccc(S(=O)(=O)N2CCCC2)cc1	-17
COc1ccc(C)cc1NC(=O)COC(=O)C1CC1	56*	VCAM1 pot conf=-14
Cc1ccc(S(=O)(=O)N2CCCC(C(=O)NCCc3ccc4c(c3)OCO4)C2)cc1 (stereo unspecified)	-1
CC(C)c1ccc(Oc2cccc(C(=O)/C(C#N)=C/N(C)C)c2)cc1	-3
O=C1CSC(c2ccccn2)N1c1ccccc1 (stereo unspecified)	34*	VCAM1 pot conf=-16
CCC(=O)Nc1ccccc1C(=O)NC1CCCCC1	9
COc1cc2[nH]cc(C(=O)NCc3cccs3)c(=O)c2cc1OC	-20
C=CCNC(=O)CN1CCC(n2c(C)nc3cc(C(F)(F)F)ccc32)CC1	58*	VCAM1 pot conf=-18
Cc1nc(-c2cccc(-c3noc(C)n3)c2)no1	-37
Cc1ccc(C(=O)C(OC(=O)COc2ccccc2C)c2ccccc2)cc1 (stereo unspecified)	0
O=C(CSc1ccc2nnc(-c3ccccc3)n2n1)N1CCN(c2ccccc2)CC1	-8
CCOC(=O)/C(=C\c1cccnc1)C(=O)c1cc(C(C)=O)c(Nc2ccccc2)s1	-54
CCN(CC)C(=O)CSc1nc(-c2cccs2)cc(-c2cccs2)c1C#N	50*	VCAM1 pot conf=-20
Cn1c(CN2CCOCC2)nnc1SCC(=O)NC1CCCCC1	?	VCAM1 pot conf=-17
COCCn1nnnc1CN(CCCN1CCOCC1)Cc1cc2c(C)ccc(C)c2[nH]c1=O	-4
CC1(C)Cc2c(cnn2-c2ccccc2)C(=O)/C1=N\NC(=O)c1ccccc1	34*	VCAM1 pot conf=-18
Cc1cc(C)c2c(N)c(C(=O)N3CCN(c4ncccn4)CC3)sc2n1	-22
COc1ccc(C(=O)Nc2nc3ccccc3[nH]2)cc1OC	-7
O=C(Cn1cnc2ccccc2c1=O)N1CCN(Cc2ccccc2)CC1	-5
CCOC(=O)/C(=C\c1ccccc1)C(=O)c1cc(C(C)=O)c(Nc2ccccc2)s1	68*	VCAM1 pot conf=-13
SMILES	VCAM1 TNFa pot	others
COc1ccccc1C(=O)NC(CCSC)C(=O)NCC(c1ccco1)N(C)C (stereo unspecified)	10
Cc1cccc(OCC(=O)Nc2cc(C)ccc2O)c1	-58
Cc1ccc(Cl)cc1NC(=O)CC(O)(C(F)(F)F)C(F)(F)F	38
Cc1cccc(C2CC(c3ccc(Br)cc3)Nc3nc(N)nn32)c1 (stereo unspecified)	2
CC(C)=C1C2CCC1C1C(=O)N(NC(=O)COc3ccc(Cl)c(C)c3)C(=O)C21 (stereo unspecified)	0
O=C(COc1ccc(Br)cc1)N1CCN(c2ccccc2)CC1	8
Cc1ccc(S(=O)(=O)c2c(C)cc(C)nc2Oc2cccc(C(F)(F)F)c2)cc1	-6
Cn1c(Cn2nnc3ccccc32)nnc1SCC(=O)c1ccc(F)cc1	-6
COc1ccc2c(C(=O)CN(C)C3CCCCC3)c[nH]c2c1	-7
O=C(COc1ccc2ccccc2c1)N1CCN(c2ccccc2O)CC1	-17
Cc1cccc(NC(=O)c2cccc(N3C(=O)C4C5CCC(C5)C4C3=O)c2)c1C (stereo unspecified)	-2
CC(C)(C)c1ccc(OCC(=O)N2CCN(C=O)CC2)cc1	69*	VCAM1 pot conf=-9
O=S(=O)(N1CCCCCC1)N1CCN(S(=O)(=O)N2CCCCC2)CC1	-28
O=c1cc(C(Cl)(Cl)Cl)oc2c1ccc1ccccc12	-80
CCCn1c(=N)n(CCOCCOCCn2c(=N)n(CCC)c3ccccc32)c2ccccc21	-17
COCCNC(=O)CSc1nc2ccccc2c(=O)n1CCCC(=O)NCc1ccccc1	4
COCCOC(=O)C1=C(C)OC(N)=C(C#N)C1c1ccc2c(c1)OCO2 (stereo unspecified)	?	VCAM1 pot conf=2
CC1CCCCN1C(=O)Cn1cc(C(=O)c2ccco2)c2ccccc21 (stereo unspecified)	-16
O=C(c1ccccc1)c1cc2ccccc2o1	0
Cc1cc(S(=O)(=O)N(Cc2ccc(F)cc2)CC2CCCO2)ccc1-n1cnnn1 (stereo unspecified)	-9
O=C1c2ccccc2-c2nc3ccccc3nc21	2
O=C(Cn1nnc(-c2ccc(S(=O)(=O)N3CCCC3)cc2)n1)NCC1CCCO1 (stereo unspecified)	-6
O=C(COc1ccccc1)n1nc(-c2ccc(Cl)cc2)nc1NCc1ccco1	31
COc1ccc(Cc2nn3c(-c4ccccc4Br)nnc3s2)cc1	7

Screening data deposited in PubChem BioAssay by Columbia University Molecular Screening Center.
